Vaccinia mCherry: inhibitors of vaccinia virus infection (mCherry reporter signal); Vaccinia virus mCherry reporter infection, fluorescence; Potency, µM (doses to about 36.5 µM), inactives show top-dose activity change, negative = inhibition, hits mostly inhibitors; 0.63% of 310,000 active; calls by dose curve; tested in A549 cells; further: potency means the concentration at half of the fitted maximal effect; nearly all actives have a fitted effect of over 35% in size
HCMV inh: blocks human cytomegalovirus replication. activity change, negative = inhibition, % at 57.5 µM. HFF cells, HCMV-luciferase reporter, 72 h; active compounds read low. 4.5% of 410,000 active; in the data active means activity change below about -60%; inconclusive means no clear call, values can overlap the other calls; inactive means above about -39%
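HFF cells seeded 16 h at 37C, treated with compounds, infected with luciferase-reporter HCMV at MOI 1 PFU/cell; luciferase read at 72 h post infection, normalized to buffer-only and Salinomycin controls.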
HCV inhibitor: inhibitors of hepatitis C virus infection. AID 651820. Potency, µM (titrated, usually from 41.8 µM), for inactives: at the top dose activity change, negative = inhibition, hits mostly inhibitors. Huh7.5.1 HCVcc-Cre infection, luciferase reporter, 44 h. 3.4% of 340,000 active; further: potency means the concentration at half of the fitted maximal effect
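Antiviral activity was scored by luciferase reporter output from cells infected with HCVcc-Cre (~0.5 moi) in presence of compound, 44 h infection period, cells seeded 1,000/well 4 h prior.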
FBPA Giardia inh: Giardia lamblia aldolase inhibition; purified Giardia FBPA; AID 2451; 0.71% of 290,000 active; Potency, µM (series often up to 59.6 µM), without a hit: at the top dose activity, negative = inhibition, usual class: inhibitors; further: potency means the concentration at half of the fitted maximal effect; nearly all actives have a fitted effect of over 55% in size
Target sequence (A8B2U2 whole entry, looked up): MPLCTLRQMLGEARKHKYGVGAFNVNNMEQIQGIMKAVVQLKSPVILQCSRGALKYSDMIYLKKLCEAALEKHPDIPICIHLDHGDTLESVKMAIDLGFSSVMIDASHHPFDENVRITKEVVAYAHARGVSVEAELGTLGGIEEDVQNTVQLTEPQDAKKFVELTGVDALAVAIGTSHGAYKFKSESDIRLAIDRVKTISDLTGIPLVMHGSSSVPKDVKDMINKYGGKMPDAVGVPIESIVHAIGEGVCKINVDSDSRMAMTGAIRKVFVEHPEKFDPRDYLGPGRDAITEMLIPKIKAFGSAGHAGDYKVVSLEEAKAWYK
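40 nM FBPA preincubated 10 min at RT with compound (up to 57.5 uM final), then substrate plus GAPDH/TPI/NAD/arsenate coupling and diaphorase/resazurin added. Fluorescence read after 20 min at RT, 525/598 nm.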
FMDV inh: antivirals against foot and mouth disease virus; Potency, µM (doses to about 57.9 µM), inactives show at the highest dose activity change, negative = inhibition, hits mostly inhibitors; FMDV antiviral cell-based qHTS; 1.2% of 410,000 active; calls by dose curve; tested in HEK293T cells; further: read-out not given here; potency means the concentration at half of the fitted maximal effect; nearly all actives have a fitted effect of over 45% in size
VACV Venus inh: vaccinia inhibition (Venus reporter) | Vaccinia virus Venus reporter expression, fluorescence | Potency, µM (doses to about 36.5 µM), without a hit: top-dose activity change, negative = inhibition, hits mostly inhibitors | 0.46% of 330,000 active | AID 720580; calls by dose curve; tested in A549 cells; further: potency means the concentration at half of the fitted maximal effect; nearly all actives have a fitted effect of over 30% in size
Numbers without * were called inactive; i = inactive; ? = inconclusive; nt = no result shown; ! = not confirmed by another sample; [ ] = another dose, or the depositor's remark. In the library only some 7.5% were active in any assay of this set; here they are far more common. Unless noted, the call rests on the fitted dose curve; in most records, active means well fitted curve in the direction sought with a large enough effect; inconclusive means small, poorly fitted or top-dose-only effect, or another doubt; inactive means no such curve, though single readings can be large; an effect the other way counts as inactive or inconclusive. On the % scale 0 is the no-effect control and ±100 the full control effect.

SMILES	Vaccinia mCherry	HCMV inh	HCV inhibitor	FBPA Giardia inh	FMDV inh	VACV Venus inh
Nc1ncnc(NCc2ccc(F)cc2)c1[N+](=O)[O-]	-20%	-72*	5%	5%	-8%	-14%
O=C(C1CCN(c2nc(-c3ccccc3)nc3c2CCC3)CC1)N1CCCC1	nt	-7	11µM*	nt	12%	nt
CCOC(=O)c1cnc2c3c(noc13)CCC2	nt	-101*	nt	nt	nt	nt
O=S(=O)(CCN1CCSCC1)c1ccccc1	13µM*	35	7%	3%	-9%	?
CC(OC(=O)c1cccc(S(=O)(=O)N(C)C)c1)C(=O)NCc1ccc2c(c1)OCO2 (stereo not drawn)	-12%	-18	14%	nt	-10%	-1%
CC(=O)N1CC(C)Sc2ccc(S(=O)(=O)NC3CCCCC3)cc21 (stereo not drawn)	nt	?	?	4%	-14%	nt
O=C(NCc1cccnc1)c1cccc(NS(=O)(=O)c2ccc(Br)cc2)c1	?	-38	13µM*	nt	-23%	?
Cc1cc(NC2CCCCC2)nc(NCc2ccccc2)n1	nt	-93*	?	6%	?	nt
COC(=O)[C@]1(C#N)CC(=O)N([C@H](C)[C@H](O)c2ccccc2)[C@@H]1c1ccccc1	nt	35	nt	nt	nt	nt
Cc1c(C(=O)N2CC[C@@H]3CCCC[C@H]3C2)sc2ncnc(NCCc3ccccn3)c12	-5%	nt	nt	nt	-19%	5%
CNC(=O)/C(C#N)=C/c1ccc(OCCOc2ccccc2)cc1	nt	89	-4%	16%	0%	nt
Cc1[nH]c2ccccc2c1C(=O)CSc1ccccn1	i	-10	?	-21%	2%	-21%
O=C1CC(c2cccnc2)=NN1c1ccc(Cl)cc1Cl	i	-100*	-1%	4%	3%	1%
CCc1nnc(N/N=C/c2c(Cl)cccc2Cl)n1N	-17%	-34	nt	?	-6%	-9%
CCCCc1nc2c(c3c1C[C@H](C)OC3)CN(S(=O)(=O)c1ccc(NC(C)=O)cc1)CC2	nt	nt	nt	5%[12.9 µM]	nt	nt
CSc1nsc(SC)c1NC(=O)OCC1CCCO1 (stereo not drawn)	nt	-20	2%	0%	-12%	nt
Cc1oc(-c2cccc(Cl)c2)nc1CN1CCC(C(=O)NC(C)C)CC1	-9%	9	nt	nt	3%	-11%
Oc1c(Br)cc(Br)cc1CNc1nccs1	nt	7	10%	4%	-16%	nt
CCOC(=O)NC(=O)/C(C#N)=N\Nc1ccc(Cl)cc1	nt	-8	1%	0%	-2%	-20%
Cc1cccc2cc(C#N)c(SCC(=O)NNC(=O)Cc3ccccc3)nc12	nt	-63*	-22%	1%	0%	nt
CCC(=O)C1=C(c2ccc(OC)c(OC)c2)N(C(=O)CC)n2c(CC)nnc2S1	1%[7.34 µM]	-63*	nt	nt	?	1%[7.34 µM]
CCOc1ccccc1Nc1nnc(SCC(=O)N2CCCC2)s1	nt	141	25µM*	13%	18%	nt
CC(C)CCOc1cccc(OCC(=O)Nc2ccncc2)c1	-22%	-77*	?	15%	-27%	3%
Cc1c(NC(=O)/C(=C/c2cccs2)c2cccs2)c(=O)n(-c2ccccc2)n1C	i	-102*	12%	5%	-8%	-4%
COc1ccc(C=CC(O)CCN2CCC3CCC(C3)C2)cc1 (stereo not drawn)	-7%	-66*	-10%	nt	-8%	3%
SMILES	Vaccinia mCherry	HCMV inh	HCV inhibitor	FBPA Giardia inh	FMDV inh	VACV Venus inh
CC(C)c1cccc(-c2nc3c(NCc4cccc(N(C)C)c4)nccc3[nH]2)c1	nt	0	nt	nt	nt	nt
CCCCCCCn1c(=N)n(CC(O)c2ccco2)c2ccccc21 (stereo not drawn)	?	-73*	8.9µM*	-1%	-16%	-23%
COc1cc(O)c(C(CC(=O)N2CCOCC2)c2ccc3c(c2)OCO3)c(OC)c1 (stereo not drawn)	i	?	11µM*	?	-8%	-13%
Cc1c(Cl)cccc1NC(=O)CCC(=O)N/N=C/c1ccc[nH]1	?	-100*	1µM*	-21%	0%	?
C=CCC[C@H](Cc1ccc(F)cc1)C(=O)OC[C@@H](NC(=O)[C@@H](CC=C)CC(=O)N[C@@H](CO)Cc1ccccc1)C(C)(C)C	?	61	22µM*	nt	-1%	10µM*
CC1(c2ccccc2)NC(=O)N(CC(=O)Nc2ccc(C(N)=O)cc2)C1=O (stereo not drawn)	-17%	-62*	11%	0%	-20%	15%
Cc1ccccc1-n1c(/C=C/c2c(C)n(C)c3ccccc23)nc2ccccc2c1=O	?	-19	nt	nt	-27%	-16%
Cc1cnc(C)c(-c2cccc3c2OC(CNC(=O)/C=C/c2ccncc2)C3)n1 (stereo not drawn)	-12%	nt	nt	nt	-9%	1%
C[N+](C)(C)CCOC(=O)CCC(=O)OCC[N+](C)(C)C	-15%	-77*!	-15%	0%	-15%	-12%
CCN(C(=O)COC(=O)c1c(C)c(-c2ccccc2)nc2ccccc12)C1CCS(=O)(=O)C1 (stereo not drawn)	nt	3	13µM*	-3%	-25%	nt
CC=C1OC(n2cnc3c(N)ncnc32)C(O)C1O (stereo not drawn)	12%	10	nt	nt	2%	4%
CC(=O)Nc1cccc(-c2cc(N3CCN(CCO)CC3)n3nccc3n2)c1	24%	-13	nt	nt	-16%	5%
CCOC(=O)Cc1csc(NC(=S)NC(=O)c2ccccc2)n1	nt	-65*	-9%	?	0%	nt
C[C@H]1C2=C3C(CC[C@H]4C(OCc5ccc(F)cc5C(F)(F)F)OC[C@](C)([C@@H]34)N(C(=O)OC(C)(C)C)C2)C(CO)C1CO (stereo partly drawn)	nt	nt	nt	-7%	nt	nt
O=C(C[n+]1cc(-c2ccccc2)n2c1CCCCC2)c1ccc(Cl)cc1	i	5	-19%	6%	-8%	-13%
O=C(NCc1ccc(Cl)cc1)N1CCN(Cc2ccccc2)CC1	nt	-93*	?	6%	-9%	nt
CCOC(=O)C(=CNc1ccccc1C)C(=O)OCC	nt	-23	?	2%	-27%	nt
COc1ccccc1C1CC(=O)Oc2cc3c(cc21)OCO3 (stereo not drawn)	nt	nt	nt	40µM*	nt	nt
CS(=O)(=O)N(CC(=O)NC1CCCCC1)Cc1ccc(F)cc1	-22%	-19	10%	1%	-5%	-16%
Cc1ccc(CNC(=O)CCCn2c(=O)c3ccccc3n(Cc3ccccc3Cl)c2=O)cc1	-12%	15	nt	nt	-6%	-12%
C[C@@H](NC(=O)c1coc(=O)c(Br)c1)c1ccccc1	nt	7	?	3%	40µM*	-8%
O=C(Nc1ccc(Cl)cc1)c1cccc(N2C(=O)C3C4CCC(C4)C3C2=O)c1 (stereo not drawn)	-20%	?	?	-7%	32µM*	-25%
CCN(CC)C(=O)[C@H]1CC(CC(=O)NC/C=C(\C)CCC=C(C)C)C(=O)N2CCc3c([nH]c4ccc(OC)cc34)[C@]12C (stereo partly drawn)	13µM*	?	?	nt	0%	?
O=C(Nc1ccccc1)C1CCCN(C(=O)c2ccc(Cl)cc2)C1 (stereo not drawn)	-14%	-65*	-9%	1%	?	-21%
O=C(c1ccc2c(c1)N(Cc1ccccc1)C(=O)c1ccccc1S2=O)N1CCC(Cc2ccccc2)CC1 (stereo not drawn)	-24%	-76*	nt	nt	?	-17%
O=c1[nH]c(=O)n(Cc2ccccc2)c2nc(-c3ccc(Oc4ccc(F)cc4)c([N+](=O)[O-])c3)n(CCO)c12	-21%	-64*	?	-3%	0%	10µM*
